Measured values published in PubChem BioAssay (NCATS).

Biological target: Glucocorticoid receptor (Homo sapiens) (UniProt P04150)
Experiment: GR-GFP Redistribution (AID 450)
Conditions: U2OS GR-GFP nuclear translocation, laser cytometry, 2 h;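 active = compounds whose dose series gives a full or clear partial fitted curve of increased nuclear translocation; inconclusive = weak partial curve or effect only at the top dose; inactive = no dose-dependent translocation response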
Potency is read from the fitted curve at half-maximal effect.

Glucocorticoid receptor (Homo sapiens), sequence (P04150 whole entry, looked up): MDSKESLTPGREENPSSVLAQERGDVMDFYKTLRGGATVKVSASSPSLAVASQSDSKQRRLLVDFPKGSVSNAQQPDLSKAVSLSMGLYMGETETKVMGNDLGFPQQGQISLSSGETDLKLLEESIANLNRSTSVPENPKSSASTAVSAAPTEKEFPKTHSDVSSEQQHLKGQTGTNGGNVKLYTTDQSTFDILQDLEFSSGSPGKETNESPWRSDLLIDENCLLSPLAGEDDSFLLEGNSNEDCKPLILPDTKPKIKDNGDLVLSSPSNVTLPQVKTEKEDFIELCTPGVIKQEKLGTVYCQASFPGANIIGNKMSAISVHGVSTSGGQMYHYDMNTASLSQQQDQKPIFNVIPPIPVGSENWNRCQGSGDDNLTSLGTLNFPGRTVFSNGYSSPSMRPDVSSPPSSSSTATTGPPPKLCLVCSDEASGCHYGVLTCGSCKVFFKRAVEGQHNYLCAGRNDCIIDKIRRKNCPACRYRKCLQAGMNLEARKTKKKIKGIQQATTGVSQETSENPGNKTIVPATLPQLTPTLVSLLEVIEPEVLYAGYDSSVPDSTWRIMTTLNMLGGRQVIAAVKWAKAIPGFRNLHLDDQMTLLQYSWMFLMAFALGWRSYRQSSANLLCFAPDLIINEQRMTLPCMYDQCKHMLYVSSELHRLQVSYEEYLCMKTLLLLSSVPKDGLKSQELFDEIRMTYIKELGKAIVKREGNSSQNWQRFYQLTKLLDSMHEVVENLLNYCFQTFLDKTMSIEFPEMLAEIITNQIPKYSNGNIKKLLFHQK

Potency, inactive:
CC(=O)NCCNc1nc(-c2cccc(NS(C)(=O)=O)c2)nc2ccccc12 > 46 µM, Cc1noc(C)c1-c1nccc(NCCN2CCOCC2)n1 > 46 µM, Cc1cnc(CNc2ccnc(-c3cccc(NS(C)(=O)=O)c3)n2)cn1 > 46 µM, COc1cccc(Cn2c(=O)c(-c3cccc(C#N)c3)nc3cnc(N4CCOCC4)nc32)c1 > 9.22 µM, CN(C)C(=O)c1ccc(-c2cncnc2-n2ccnc2)cc1 > 46 µM, COc1ccccc1-c1cc(NCc2cnc(C)cn2)ncn1 > 46 µM, CNc1nc(-c2cccc(C#N)c2)nc2ccccc12 > 46 µM, COc1ccc2[nH]cc(CCNc3nc(-c4ccc(N(C)C)cc4)nc4ccccc34)c2c1 > 46 µM, COCCNc1nc(-c2c(C)noc2C)nc2ccccc12 > 46 µM, CN(C)C(=O)c1ccc(-c2ccc3ncnc(N4CCOCC4)c3c2)cc1 > 46 µM, COc1ccccc1CNc1ccnc(-c2ccccc2Cl)n1 > 46 µM, COc1cccc(Cn2c(=O)c(-c3ccc(F)cc3)nc3cncnc32)c1 > 9.22 µM, Cc1noc(C)c1-c1nc(NC2CC2)c2ccccc2n1 > 46 µM, COc1cccc(Nc2ncc3ncc(=O)n(C[C@H]4CCCO4)c3n2)c1 > 9.22 µM, Cn1cc(-c2nc3cncnc3n(C3CC3)c2=O)c2ccccc21 > 9.22 µM, COc1ccc(-c2nc3cnc(OCc4ccccc4)nc3n(CCC#N)c2=O)cc1 > 9.22 µM, COc1ccc2[nH]cc(CCNc3ccnc(-c4ccc(N(C)C)cc4)n3)c2c1 > 46 µM, Cn1cc(-c2nc3cncnc3n(Cc3ccccc3Cl)c2=O)c2ccccc21 > 9.22 µM, COc1cccc(-c2cc(NCc3cnc(C)cn3)ncn2)c1 > 46 µM, CC(=O)NCCNc1nc(-c2ccccc2C)nc2ccccc12 > 46 µM, COc1ccc(Oc2ncc3nc(-c4ccc(F)cc4)c(=O)n(Cc4cccs4)c3n2)cc1 > 9.22 µM, COc1ccc2[nH]cc(CCNc3ncncc3-c3cccnc3)c2c1 > 46 µM, CS(=O)(=O)Nc1cccc(-c2cc(Nc3ccccc3)ncn2)c1 > 46 µM, COc1ccccc1CNc1cc(-c2ccccc2OC)ncn1 > 46 µM, CNc1nc(-c2ccc(C(=O)N(C)C)cc2)nc2ccccc12 > 46 µM, CN(C)C(=O)c1ccc(-c2nccc(-n3ccnc3)n2)cc1 > 46 µM, Cc1cnc(CNc2cc(-c3ccccc3Cl)ncn2)cn1 > 46 µM, CN(Cc1ccco1)c1cc(-c2cccc(C#N)c2)ncn1 > 46 µM, Cc1ccccc1-c1nc(N(C)C)c2ccccc2n1 > 46 µM, Cc1noc(C)c1-c1nccc(NCc2ccccc2)n1 > 46 µM, Cc1cnc(CNc2cc(-c3ccccc3C(F)(F)F)ncn2)cn1 > 46 µM, CN(C)C(=O)c1ccc(-c2ccc3ncnc(N4CCNCC4)c3c2)cc1 > 46 µM, COc1cccc(-c2cc(NCc3cccnc3)ncn2)c1 > 46 µM, COc1ccc2[nH]cc(CCNc3ccnc(-c4ccc5c(c4)OCO5)n3)c2c1 > 46 µM, COc1ccc(CNc2ncncc2-c2ccc(C(=O)N(C)C)cc2)c(OC)c1 > 46 µM, Cn1c(=O)c(-c2cc(F)cc(F)c2)nc2cncnc21 > 9.22 µM, COc1cccc(-c2cncnc2NCc2cnc(C)cn2)c1 > 46 µM, COc1ccccc1-c1nc(NCCN2CCOCC2)c2ccccc2n1 > 46 µM, Cc1cnc(CNc2cc(-c3cccnc3)ncn2)cn1 > 46 µM, Cc1cnc(CNc2cc(-c3ccccc3C)ncn2)cn1 > 46 µM
